Structures are written as SMILES. Potency and affinity values are given separately. Results filed as inconclusive are left out. A call without a number means that no potency is given here. Active and inactive are the calls of the source.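 The calls were made as follows: active = fitted half-maximal concentration no higher than twice the top tested dose, in every repeat run; inconclusive = repeat runs disagree, poor fit, or flat partial inhibition; inactive = the rest.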

The target in this assay is Endoplasmic reticulum aminopeptidase 1 (Homo sapiens) (UniProt Q9NZ08). Kind of assay: inhibition of human ERAP1 enzyme activity – biochemical, cherry-pick, set 2, plate reader, dose response (AID 743314). Conditions: Recombinant ERAP1, Leu-AMC fluorescence, 60 min; series mostly up to 11 µM.
Sequence of Endoplasmic reticulum aminopeptidase 1 (Homo sapiens) (Q9NZ08 whole entry, looked up): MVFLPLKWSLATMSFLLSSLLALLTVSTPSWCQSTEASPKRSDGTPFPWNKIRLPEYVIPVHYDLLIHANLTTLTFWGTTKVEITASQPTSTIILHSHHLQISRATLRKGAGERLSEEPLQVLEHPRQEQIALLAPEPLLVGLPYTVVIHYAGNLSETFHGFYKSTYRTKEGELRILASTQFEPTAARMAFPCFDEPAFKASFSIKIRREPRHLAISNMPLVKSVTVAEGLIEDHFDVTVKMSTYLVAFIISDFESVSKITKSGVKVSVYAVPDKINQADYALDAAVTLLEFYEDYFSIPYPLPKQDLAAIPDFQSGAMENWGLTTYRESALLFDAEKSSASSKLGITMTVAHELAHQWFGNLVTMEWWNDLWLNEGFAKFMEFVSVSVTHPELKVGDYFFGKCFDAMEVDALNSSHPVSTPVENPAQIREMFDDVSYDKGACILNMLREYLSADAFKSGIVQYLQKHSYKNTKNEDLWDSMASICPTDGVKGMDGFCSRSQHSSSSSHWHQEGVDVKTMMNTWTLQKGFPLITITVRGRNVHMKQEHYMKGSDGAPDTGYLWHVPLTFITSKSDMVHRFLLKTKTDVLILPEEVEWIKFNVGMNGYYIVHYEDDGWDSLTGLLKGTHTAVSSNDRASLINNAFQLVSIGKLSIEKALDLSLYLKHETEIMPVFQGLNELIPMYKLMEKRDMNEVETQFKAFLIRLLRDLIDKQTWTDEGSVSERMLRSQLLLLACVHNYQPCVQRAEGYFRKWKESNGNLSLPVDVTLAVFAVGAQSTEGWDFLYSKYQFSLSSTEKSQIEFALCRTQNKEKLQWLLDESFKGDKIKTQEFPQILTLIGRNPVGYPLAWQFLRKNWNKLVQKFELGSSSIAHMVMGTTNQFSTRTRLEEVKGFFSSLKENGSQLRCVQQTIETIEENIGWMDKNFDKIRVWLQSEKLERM
On to `Cc1ccc(S(=O)(=O)Nc2ccc3c(c2)CC(=O)N([C@H](C)CO)C[C@H](C)[C@H](CN(C)Cc2ccccc2)O3)cc1`, for which the result was inactive.

`C[C@@H]1CCCCO[C@@H](CN(C)Cc2ccc(C(=O)O)cc2)[C@H](C)CN([C@@H](C)CO)C(=O)c2cc(NS(=O)(=O)c3ccc(Cl)cc3)ccc2O1`: the outcome was inactive.

Turning to `CCCN1[C@@H]2Cn3c(ccc(-c4cccnc4)c3=O)[C@H]1[C@@H](C(=O)NCCc1cn(C)cn1)[C@@H]2CO`, the result was inactive.

On to `COc1ccc2c3c([nH]c2c1)[C@H](CO)NCC31CN(Cc2cc(F)ccc2F)C1`, for which the result was inactive.

Consider `CCN(CC)CCCN=C1N[C@@H](c2cccc(C(F)(F)F)c2)C(C(=O)OC)=C(C)N1CC`, for which the result was inactive.

As for `O=C(O)c1cccc(NC(=O)c2ccccc2NC(=O)c2cccc([N+](=O)[O-])c2)c1`, the result was inactive.

As to `C[C@@H]1CN([C@H](C)CO)C(=O)Cc2cc(NC(=O)Nc3cccc4ccccc34)ccc2O[C@H]1CN(C)Cc1ccc(C(=O)O)cc1`, the result was inactive.

For `COc1ccc2c3c([nH]c2c1)[C@@H](CO)N(Cc1ccccc1)CC31CN(C)C1`, the result was inactive.

`C=CCn1nnnc1SCC(=O)Nc1cccc(C(F)(F)F)c1`: the outcome was inactive.

Consider `O=C(CSc1n[nH]c(-c2cccs2)n1)NC1CCS(=O)(=O)C1` (configuration not stated), for which the result was inactive.

As for `COc1ccc(CN(C)C[C@@H]2Oc3ccc(NS(=O)(=O)c4ccc(C)cc4)cc3C(=O)N([C@@H](C)CO)C[C@@H]2C)cc1`, the result was inactive.

Take `C[C@H]1CCCCO[C@@H](CN(C)S(=O)(=O)c2cn(C)cn2)[C@@H](C)CN([C@@H](C)CO)C(=O)c2cc(NC(=O)Nc3ccccc3)ccc2O1`: the outcome was inactive.
